Source: PubChem (National Center for Advancing Translational Sciences (NCATS))
RORg inh = ROR gamma (mouse) transcription inhibition | Potency, µM (doses to about 53.6 µM), for the others: at the top dose activity change, negative = inhibition, most hits filed as inhibitors | 5.4% of 310,000 active | Drosophila S2 Gal4-RORgamma UAS-luciferase reporter, 20 h | P51450; also: nearly all actives have a fitted effect of over 60% in size
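Drosophila Schneider cells stably carrying a metallothionein-driven Gal4 DBD–ROR gamma fusion and a UAS-Photinus luciferase reporter were exposed to compound for 1 hr, then induced with copper sulfate (700 uM final) for 20 hr at ambient temperature before luminescence reading.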
B2AR arrestin = agonists driving beta-arrestin recruitment to human beta2-adrenergic receptor; P07550; beta-arrestin recruitment to beta2AR, cell-based reporter; Potency, µM (highest dose often 46.1 µM), inactives show at the highest dose activation, actives largely listed as activators; 0.02% of 330,000 active;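 also: 0% = DMSO controls and full agonism = EC100 isoproterenol or metaproterenol; nearly all actives have a fitted effect of over 65% in size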
Target sequence (P07550 whole entry, looked up): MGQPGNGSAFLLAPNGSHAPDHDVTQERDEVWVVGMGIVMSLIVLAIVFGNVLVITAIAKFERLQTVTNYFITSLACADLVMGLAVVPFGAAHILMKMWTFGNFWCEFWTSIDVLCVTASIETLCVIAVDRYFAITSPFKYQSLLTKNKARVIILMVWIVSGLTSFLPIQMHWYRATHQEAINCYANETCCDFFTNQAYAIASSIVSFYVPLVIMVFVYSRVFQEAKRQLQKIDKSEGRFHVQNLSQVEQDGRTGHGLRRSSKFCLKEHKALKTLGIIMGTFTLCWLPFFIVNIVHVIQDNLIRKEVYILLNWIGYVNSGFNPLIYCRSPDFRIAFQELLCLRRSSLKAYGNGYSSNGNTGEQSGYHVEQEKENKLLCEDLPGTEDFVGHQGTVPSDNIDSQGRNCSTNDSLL
NPSR antagonist = neuropeptide S receptor (human) antagonism, cAMP; Potency, µM (top dose mostly 38.3 µM), inactives show top-dose activity change, negative = inhibition, hits mostly inhibitors; 1% of 220,000 active; AID 1461; CHO-NPSR cells, cAMP TR-FRET, antagonist mode; also: nearly all actives have a fitted effect of over 50% in size
VP16 counter = inhibits Gal4-VP16 luciferase reporter, ROR gamma counter-screen. Drosophila S2 Gal4-VP16 UAS-luciferase, luminescence, 20 h. Potency, µM (top dose mostly 53.6 µM), without a hit: top-dose activity, negative = inhibition, actives largely listed as inhibitors. 3.5% of 310,000 active;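 also: Gal4-VP16 expression switched on by copper sulfate through the metallothionein promoter; nearly all actives have a fitted effect of over 50% in size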
* hit, by the source's call; u = inconclusive; x = not tested or not shown; ! = not confirmed by another sample; [ ] = another dose, or the depositor's remark. Sampled rows, rich in hits. Any-hit rate of the full collection: about 5.7%. Calls follow the shape of the dose curve; as a rule, active = well fitted curve in the direction sought with a large enough effect; inconclusive = small, poorly fitted or top-dose-only effect, or another doubt; inactive = no such curve, though single readings can be large; an effect the other way counts as inactive or inconclusive. Unless noted, % is scaled to controls: 0 for no effect and ±100 for the full control effect; potency is read from the fitted curve at half-maximal effect.

SMILES | RORg inh | B2AR arrestin | NPSR antagonist | VP16 counter
O=c1c2c3c(sc2nc(N2CCNCC2)n1CCc1ccccc1)CCCCC3 | -5% | 0% | -12% | 9%
COC(=O)/C=C1\N/C(=N\c2nc(C)cc(C)n2)N(c2ccc(C)c(C)c2)C1=O | 11µM* | 0% | -11% | u
COCCNC(=S)NNC(=O)c1cc(C2CC2)nc2ccccc12 | 11µM* | -1% | x | -27%
O=[N+]([O-])c1ccc(N2CCN(c3ccccn3)CC2)c(Cl)c1 | 58% | 0% | x | 5%
CN(C)C=O | -11% | x | x | 7%
CN(C)c1ccc2c(-c3ccccc3)c3ccc(=[N+](C)C)cc-3oc2c1 | u | x | x | 3.2µM*
CCOc1ccc(/C=N/NC(=O)c2ccccc2NC(=O)c2ccc(OC)cc2)cc1 | 7.1µM* | 2% | -21% | 7.1µM*
C=C(C)CNC(=S)N/N=C/c1ccc([N+](=O)[O-])cc1 | 1.1µM* | 1% | -13% | 4.5µM*
CCOC(=O)c1ccc(N=c2sc(C(=O)OC)cc(=O)n2CCCN2CCOCC2)cc1 | u | 0% | 13µM*! | -21%
Oc1ccc2c(c1)OCO2 | -11% | x | x | 21%
Cc1ccc(S(=O)(=O)N(Cc2ccc([N+](=O)[O-])cc2)C(=O)N2CCN(C)CC2)cc1 | x | 0% | x | x
COc1ccc(/C=N\NC(=O)c2ccc([N+](=O)[O-])cc2)cc1COc1c(F)c(F)cc(F)c1F | 3.5µM* | 0% | x | 4.5µM*
Cc1ccc(C(NC(=O)N2CCCCC2)=C(Cl)Cl)cc1F | 11µM* | -1% | -5% | 7.1µM*
CCOc1ccc(-c2c(C(=O)N/N=C/c3c[nH]c4ccccc34)nnn2-c2nonc2N)cc1 | u | 0% | x | 3.2µM*
Cc1cccc2sc(NNC(=O)c3cc(-c4cccs4)nc4ccccc34)nc12 | 0.25µM* | -1% | -9% | 18µM*
COc1ccc(C(=O)Nc2ccc(N3CCCC3)cc2)cc1 | u | 0% | -3%[46.1 µM] | 7%
Cc1cc(OCC(=O)Nc2ccncc2)cc(C)c1Br | 0% | -1% | 5%[46.1 µM] | 11µM*
Cc1ccc2ccc3ccc(C)nc3c2n1 | 0.25µM* | 0% | x | 0.56µM*
CC(=O)c1cccc(NC(=O)Cn2cnc(S(=O)(=O)N3CCC(C)CC3)c2)c1 | -6% | 0% | x | 1%
Cc1ccc(NC(=S)Nc2ccc3[nH]c(=O)[nH]c3c2)cc1C | 11µM* | 1% | -8% | u
Cc1cc(C)c2sc(NC(=O)C3CC3)nc2c1 | 6.3µM* | 0% | x | -30%
CCSc1nc(-c2ccccc2)nc(C(Cl)Cl)n1 | 1.3µM* | 0% | -33% | 10µM*
Fc1ccc2nc(Nc3nc4c(F)cc(F)cc4s3)sc2c1 | 8.9µM* | 0% | u | 6.3µM*
CCCC=O | 13% | x | x | -9%
COc1ccccc1CN(Cc1nc2ccccc2c(=O)[nH]1)C(=O)Nc1ccccc1C | 10µM* | -1% | -22%[46.1 µM] | u
SMILES | RORg inh | B2AR arrestin | NPSR antagonist | VP16 counter
CCOC(=O)N1CCC(Nc2cc(C)nc3c(-c4ccccc4OC)c(C)nn23)CC1 | u | 0% | -27%[46.1 µM] | -1%
Cc1ccc(/C=N\NC(=O)COc2ccc(C)cc2[N+](=O)[O-])cc1 | -11% | 0% | 9% | 6%
CCCOC(=S)Nc1ccccc1 | 11µM* | 0% | 0%[46.1 µM] | -20%
COc1cc(NC(=O)Cc2c(C(=O)O)n(C)c3ccccc23)cc(OC)c1OC | -2% | 0% | 21% | -2%
COc1ccc(C(=O)Nc2cc(C(=O)c3ccccc3)c(C)oc2=O)cc1 | -104% | 0% | u | 10µM*
CN1/C(=C\C=N\NC(=O)c2cccnc2)C(C)(C)c2ccccc21 | 0.5µM* | 0% | -29% | 0.89µM*
CN(C(=S)Nc1ccc(F)cc1)C1(c2ccccc2Cl)CCCCC1=O (stereo unspecified) | 8.9µM* | 0% | -18%[46.1 µM] | -4%
CC(=O)c1c(C)[nH]c(C(=O)OCCOc2ccccc2)c1C | 11µM* | 0% | -5% | 8.9µM*
O=C(CC1S/C(=N/N=C/c2ccco2)NC1=O)Nc1cccc(Cl)c1Cl (stereo unspecified) | 20µM* | 1% | 4% | u
Cc1ccc(OCCN2CCN(C(=O)CCC(=O)Nc3nnc(C(C)C)s3)CC2)cc1 | 38% | 0% | 9%[46.1 µM] | 13µM*
O=C(COC(=O)c1ccc(Cl)c([N+](=O)[O-])c1)NC1CCCC1 | 14% | 0% | x | -4%
C/C(=N\NC(=O)C(c1ccccc1)c1ccccc1)c1ccccn1 | 0.63µM* | 0% | -17% | 1.6µM*
O=C(CCl)N(c1ccc(Cl)cc1)c1c[nH]c2ccccc12 | 4.5µM* | 0% | 7.9µM* | 10µM*
CC(=O)Nc1ccc(/C(C)=N/Nc2nc(Nc3cccc4ccccc34)nc(N3CCOCC3)n2)cc1 | 5.6µM* | 0% | -18% | 11µM*
COc1ccc(/C=C/C(=O)NC(=S)NCC2CCCO2)cc1 (stereo unspecified) | 1µM* | 0% | -28% | -3%
COc1ccc(C2(c3ccc(OC)cc3)NC(=O)N(CC(=O)N3CCOCC3)C2=O)cc1 | x | 0% | x | x
CCCOc1cccc(-c2cc(C(=O)NNC(=S)NCC)c3ccccc3n2)c1 | u | 0% | -11%[46.1 µM] | u
O=C(O)C1CC(CCCP(=O)(O)O)CCN1 (stereo unspecified) | 8% | x | x | 14%
COc1ccc(/C(C)=N/NC(=S)NCCc2ccccc2)c(O)c1 | 5µM* | u | x | 7.1µM*
COc1ccc(NC(=O)CSc2nnc3n2CCCCC3)cc1 | 3% | 0% | 8% | -2%
COc1cc(/C=N/n2c(COc3ccccc3)n[nH]c2=S)cc(Br)c1O | -38% | 0% | x | -21%
O=C1c2ccccc2C(=O)C1c1ccc(Cl)cc1 | 0% | -1% | x | 12%
O=C1C(N2CCOCC2)=C(n2nnc3ccccc32)C(=O)c2ccccc21 | 5µM* | -2% | u | 5.6µM*
O=C(Nc1nc2ccccc2c(=O)s1)c1ccco1 | -13% | 0% | 14% | -4%
OC[C@@H]1OC(O)[C@@H](O)[C@H](O)[C@@H]1O (stereo partly specified) | -4% | x | x | 3%
SMILES | RORg inh | B2AR arrestin | NPSR antagonist | VP16 counter
COc1ccccc1NS(=O)(=O)c1cc(N)ccc1N1CCOCC1 | x | -1% | x | x
O=C(NCCc1cccnc1)C1CCC(=O)N(Cc2ccc(Cl)cc2)C1 (stereo unspecified) | -13% | 0% | x | 1%
CC(C)N(C(=S)NCc1ccccc1)c1ccccc1 | 7.9µM* | 0% | -28% | u
Cc1cc(CNC(=O)c2cccc([N+](=O)[O-])c2C)c2ccccc2n1 | -26% | -1% | -7% | 10µM*
COC(=O)[C@@]1(Cc2ccccc2)[C@H]2c3cc(C(=O)N4CCCC4)n(Cc4ccc(OC)c(OC)c4)c3C[C@H]2CN1C(=O)c1ccccc1 | 3% | x | x | -12%
COc1cccc(-c2nc(CS(=O)CC(=O)NCc3ccc4c(c3)OCO4)c(C)o2)c1 (stereo unspecified) | -18% | 0% | -15%[46.1 µM] | 1%
O=C(/C=C\c1ccccc1OC(=O)c1ccccc1F)c1cc2ccccc2o1 | u | 0% | -12% | 0.32µM*
Cc1cc2c(nc1C)CCCCN2C[C@H](C)O/N=C1/[C@H]2O[C@@H]2[C@@H](O)[C@H]2[C@H]1CCn1c(=O)n(-c3ccccc3)c(=O)n12 | -3%[10 µM] | x | x | -5%[10 µM]
S=c1nc(-c2cccc(Cl)c2)[nH][nH]1 | 13µM* | 0% | -4% | u
Cc1nc(NNC(=O)c2ccc([N+](=O)[O-])cc2)cc(-c2ccccc2)n1 | 2.2µM* | 0% | 2%[46.1 µM] | 7.9µM*
O=c1[nH]c2ccccc2cc1CN(Cc1ccco1)S(=O)(=O)c1ccccc1 | 11% | 0% | x | 4%
